From PubChem BioAssay (NCATS)
Results filed as inconclusive are left out. Calls of active or inactive are those of the source. Calls follow the shape of the dose curve; as a rule, active = well fitted inhibition curve with a large enough effect; inconclusive = small, poorly fitted or top-dose-only effect, or effect the other way; inactive = flat fitted curve, though single readings scatter.

Target: ATP-dependent 6-phosphofructokinase (Trypanosoma brucei brucei) (UniProt O15648)
Assay: qHTS Assay to Find Inhibitors of T. brucei phosphofructokinase: hit validation (AID 492961);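 also: luminescence reports ADP formed as PFK phosphorylates fructose-6-phosphate with ATP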
Conditions: T. brucei PFK, ADP-Glo luminescence; series mostly up to 51.4 µM
Procedure, shortened: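 Percent activity derived from corrected luminescence, normalized between 0x and 1x enzyme controls, then fitted to concentration-response curves. Conditions: 1.25 nM PFK, 0.1 mM ATP, 0.5 mM F6P, 45 min RT.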

Chain of ATP-dependent 6-phosphofructokinase (Trypanosoma brucei brucei) (O15648 whole entry, looked up): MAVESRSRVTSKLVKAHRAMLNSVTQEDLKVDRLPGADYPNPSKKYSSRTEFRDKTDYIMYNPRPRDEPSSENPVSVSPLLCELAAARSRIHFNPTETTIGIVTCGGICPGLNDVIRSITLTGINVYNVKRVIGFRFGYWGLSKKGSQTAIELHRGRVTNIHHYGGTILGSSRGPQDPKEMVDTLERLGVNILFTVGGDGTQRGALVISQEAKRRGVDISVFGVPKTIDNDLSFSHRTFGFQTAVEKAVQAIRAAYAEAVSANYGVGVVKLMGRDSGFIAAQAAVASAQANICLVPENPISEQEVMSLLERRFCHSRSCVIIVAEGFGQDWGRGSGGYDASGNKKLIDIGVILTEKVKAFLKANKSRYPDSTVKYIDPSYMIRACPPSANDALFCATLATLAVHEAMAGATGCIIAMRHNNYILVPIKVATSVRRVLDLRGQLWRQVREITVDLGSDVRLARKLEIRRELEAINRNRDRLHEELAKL

| Structure (SMILES) | outcome |
| --- | --- |
| CC/C(=C(/CC)c1ccc(O)cc1)c1ccc(O)cc1 | inactive |
| CCOC(=O)/C=C(C)/C=C/C=C(C)/C=C/c1c(C)cc(OC)c(C)c1C | inactive |
| C[C@H](O)C(=O)Nc1c(I)c(C(=O)NC(CO)CO)c(I)c(C(=O)NC(CO)CO)c1I | inactive |
| NCCc1ccn[nH]1 | inactive |
| CC(C)(C(=O)c1cccnc1)c1cccnc1 | inactive |
| Cc1ccnc(NS(=O)(=O)c2ccc(N)cc2)n1 | inactive |
| CCN(CC)CCOC(=O)C(c1ccccc1)C1CCCCC1 (centres undefined) | inactive |
| NC(CO)(CO)CO | inactive |
| Cc1c(N(C)CS(=O)(=O)O)c(=O)n(-c2ccccc2)n1C | inactive |
| CC(=O)N(O)CCCCCNC(=O)CCC(=O)N(O)CCCCCNC(=O)CCC(=O)N(O)CCCCCN | inactive |
| Cc1cccc(C)c1NC(=O)CN1CCN(CCCC(c2ccc(F)cc2)c2ccc(F)cc2)CC1 | inactive |
| COc1cc(C(=S)N2CCOCC2)cc(OC)c1OC | inactive |
| CCCCCCc1ccc(O)cc1O | inactive |
| CCCCN1CCCC1C(=O)Nc1c(C)cc(C)cc1C (centres undefined) | inactive |
| Cc1c(F)c(N2CCNC(C)C2)cc2c1c(=O)c(C(=O)O)cn2C1CC1 (centres undefined) | inactive |
| COc1cc2c(cc1OC)C(=O)C(CC1CCN(Cc3ccccc3)CC1)C2 (centres undefined) | inactive |
| Cc1ccc(O)c2ncccc12 | inactive |
| CCOc1ccc(NC(=O)CC(C)O)cc1 (centres undefined) | inactive |
| CCCOC(C(=O)OC1CCN(C)CC1)(c1ccccc1)c1ccccc1 | inactive |
| CCN1CCCC1=O | inactive |

| Structure (SMILES) | outcome |
| --- | --- |
| COc1cc2c(cc1OC)C(C(C(=O)N(CCc1ccc(OC)c(OC)c1OC)CCc1ccc(OC)c(OC)c1OC)c1ccccc1)=NCC2 (centres undefined) | inactive |
| Cc1ccc(C(=O)C(C)CN2CCCCC2)cc1 (centres undefined) | inactive |
| O=C(O)CNC(=O)c1ccccc1 | inactive |
| O=C(Nc1ccc(Oc2ccc(Cl)cc2)c(Cl)c1)c1cc(I)cc(I)c1O | inactive |
| CC(O)(P(=O)(O)O)P(=O)(O)O | inactive |
| O=c1ccc2ccccc2o1 | inactive |
| COCc1c(C(C)C)nc(C(C)C)c(/C=C/[C@@H](O)C[C@@H](O)CC(=O)O)c1-c1ccc(F)cc1 | inactive |
| Oc1ccc(Cl)c2cccnc12 | inactive |
| Cc1c(C)n(CCN(C)C)c2ccc(C(=O)OCCN(C)C)cc12 | inactive |
| O=C(OCCOCCO)c1ccccc1Nc1cccc(C(F)(F)F)c1 | inactive |
| NCCCC[C@H](N[C@@H](CCc1ccccc1)C(=O)O)C(=O)N1CCC[C@H]1C(=O)O | inactive |
| Cc1c(C(C)C)c(=O)n(-c2ccccc2)n1C | inactive |
| COC1=CC(=O)C[C@@H](C)[C@]12Oc1c(Cl)c(OC)cc(OC)c1C2=O | inactive |
| CCCCCC=CCC=CCCCCCCCC(=O)OCC | inactive |
| CC1=C(C(=O)OC(C)C)C(c2cccc([N+](=O)[O-])c2)C(C(=O)OC2CN(C(c3ccccc3)c3ccccc3)C2)=C(N)N1 (centres undefined) | inactive |
| Cc1cc(O)c(C(C)C)cc1Cl | inactive |
| CCN(CC)CCNC(=O)COc1ccc(Cl)cc1 | inactive |
| COc1ccc(C2C(=O)c3ccccc3C2=O)cc1 | inactive |
| CCCCCCCCCCCCCCCC[N+](C)(C)CCN(Cc1ccc(OC)cc1)c1ncccn1 | inactive |
